The values that follow come from the supplement of paper PMC8253809.

Holding throughout (test): growth inhibition (% activity, log2 RLU normalised to DMSO / staurosporine); higher = more growth inhibition
Holding throughout (settings): 33 µM

In one assay the test system is DIPGX29 (H3.3 K27M diffuse intrinsic pontine glioma line). A digest of the protocol: (§1)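 Cells (pHGG lines and H9-derived neural stem cells) were plated on Geltrex-coated 384-well plates and exposed to approved drugs at a single final concentration of about 33 μM, in triplicate, for 7 days at 37 °C, 5% CO2. Log2-transformed CellTiter-Glo luminescence was normalised per plate to % activity between solvent and positive control wells, and the growth-inhibition value is the median over replicates.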

In the next assay the test system is DIPGX37 (H3.3 K27M diffuse intrinsic pontine glioma line). A digest of the protocol:
as §1

The subject of the next assay is DIPGX7 (H3.3 K27M diffuse intrinsic pontine glioma line). An outline of the steps: as §1
In a further assay the test system is DIPGX9 (diffuse intrinsic pontine glioma line). A digest of the protocol: as §1
In a further assay the test system is HGGX39 (paediatric high-grade glioma line). A digest of the protocol:
as §1

The subject of the next assay is HGGX6 (H3.3 G34R paediatric high-grade glioma line). A digest of the protocol:
as §1

The test system of a further assay is HNSC. An outline of the steps:
as §1

In another assay the test system is SUDIPGIV (diffuse intrinsic pontine glioma line)
A digest of the protocol: as §1

The next assay concerns SUDIPGVI (diffuse intrinsic pontine glioma line)
A digest of the protocol:
as §1

The subject of a further assay is SUDIPGXIII (diffuse intrinsic pontine glioma line)
An outline of the steps: as §1

For `CC(NC(=O)Cc1cc(F)cc(F)c1)C(=O)NC(C(=O)OC(C)(C)C)c1ccccc1` (stereo not given), the growth inhibition in the assay on DIPGX29 is 0.109%; in the assay on DIPGX37, -1.56%; in the assay on DIPGX7, 0.0172%; in the assay on DIPGX9 it was 0.631%; in the assay with HGGX39 it was 1.42%; in the assay with HGGX6, 1.3%. The growth inhibition in the assay with HNSC is 1.25%; in the assay with SUDIPGIV it was -6.22%; in the assay on SUDIPGVI, -0.444%; in the assay on SUDIPGXIII, 0.458%.
For the compound `O=C(O)COCCN1CCN(C(c2ccccc2)c2ccc(Cl)cc2)CC1` (stereo not given), the growth inhibition with DIPGX29 is 1.96%; in the assay on DIPGX37, 2.21%; with DIPGX7, 3.97%; with DIPGX9 it was 2.72%; in the assay on HGGX39 it was 4.64%; with HGGX6 it was 3.15%. Besides, the growth inhibition with HNSC is 3.36%; in the assay on SUDIPGIV, -0.252%; in the assay on SUDIPGVI it was 2.48%; in the assay with SUDIPGXIII it was 0.283%.
Regarding `CC(C)NCC(O)COc1ccc(COCCOC(C)C)cc1` (stereo not given), the growth inhibition with DIPGX29 was -3.23%; with DIPGX37 it was -0.456%; with DIPGX7 it was -0.461%; in the assay on DIPGX9, -0.782%; in the assay on HGGX39 it was -1.74%; in the assay on HGGX6 it was -3.85%. Further, the growth inhibition in the assay with HNSC was -7.27%; in the assay on SUDIPGIV it was -3.11%; in the assay with SUDIPGVI, -2.42%; in the assay with SUDIPGXIII it was -1.46%.
On to `CN(Cc1cnc2nc(N)nc(N)c2n1)c1ccc(C(=O)N[C@@H](CCC(=O)O)C(=O)O)cc1`, for which the growth inhibition with DIPGX29 amounted to 1.2%; with DIPGX37 it was 1.21%; with DIPGX7 it was 2.57%; in the assay on DIPGX9, 0.922%; with HGGX39 it was 3.95%; with HGGX6, 1.8%. Besides, the growth inhibition in the assay with HNSC is 2.32%; with SUDIPGIV it was -0.562%; in the assay with SUDIPGVI, 3.38%; with SUDIPGXIII it was 0.468%.
For the compound `COC1=C(OC)C(=O)C(CCCCCCCCCCO)=C(C)C1=O`, the growth inhibition with DIPGX29 is 3.13%; with DIPGX37, 3.03%; with DIPGX7, 2.61%; in the assay with DIPGX9, 2.12%; in the assay with HGGX39 it was 2.64%; with HGGX6, 3.84%. Moreover, the growth inhibition is 5.4% with HNSC, 1.6% in the assay on SUDIPGIV, 3.24% with SUDIPGVI and 2.03% in the assay on SUDIPGXIII.
On to `COc1cccc(N(C)C(=S)Oc2ccc3c(c2)CCCC3)n1`, for which the growth inhibition was 2.16% in the assay on DIPGX29; 1.79% in the assay on DIPGX37; 1.25% in the assay on DIPGX7; 2.82% in the assay with DIPGX9; 2.33% with HGGX39; 1.82% in the assay with HGGX6. Also, the growth inhibition in the assay with HNSC was 1.51%; with SUDIPGIV, 0.755%; with SUDIPGVI, 2.8%; in the assay with SUDIPGXIII it was 1.12%.
For `NC(=O)c1ncn([C@@H]2O[C@H](CO)[C@@H](O)[C@H]2O)c1O`, the growth inhibition was 0.0608% in the assay on DIPGX29; 0.272% with DIPGX37; -0.185% in the assay on DIPGX7; -0.234% with DIPGX9; 1.1% in the assay on HGGX39; 0.705% with HGGX6. The growth inhibition with HNSC is 1.34%; with SUDIPGIV, -0.809%; in the assay with SUDIPGVI it was -1.05%; in the assay on SUDIPGXIII, -0.893%.
In the case of `Cc1cc(N)c2ccccc2[n+]1CCCCCCCCCC[n+]1c(C)cc(N)c2ccccc21`, the growth inhibition is 39.6% in the assay on DIPGX29; 46.2% in the assay on DIPGX37; 35.4% with DIPGX7; 41.1% in the assay with DIPGX9; 55.5% in the assay with HGGX39; 36.2% in the assay on HGGX6. Moreover, the growth inhibition with HNSC amounted to 57.8%; with SUDIPGIV, 50%; with SUDIPGVI, 50.9%; in the assay on SUDIPGXIII, 52.5%.
Take `O=C([O-])c1ccccc1O.[Na+]`: the growth inhibition in the assay on DIPGX29 is 1.02%; in the assay on DIPGX37, 2.5%; in the assay on DIPGX7 it was 2.56%; with DIPGX9 it was 1.21%; in the assay on HGGX39, 1.15%; with HGGX6 it was -1.22%. Besides, the growth inhibition is 28.2% with HNSC, 1.6% with SUDIPGIV, -4.02% with SUDIPGVI and 0.791% in the assay with SUDIPGXIII.
Take `O=C1[C@H](CC[C@H](O)c2ccc(F)cc2)[C@@H](c2ccc(O)cc2)N1c1ccc(F)cc1`: the growth inhibition was 0.15% with DIPGX29; -1.79% in the assay on DIPGX37; 1.88% with DIPGX7; -0.813% in the assay on DIPGX9; -0.454% in the assay with HGGX39; -1.33% in the assay with HGGX6. Further, the growth inhibition in the assay on HNSC was -0.443%; in the assay with SUDIPGIV, -2.25%; with SUDIPGVI it was -5.97%; with SUDIPGXIII, 0.864%.
As to `CCOC(=O)c1c(CSc2ccccc2)n(C)c2cc(Br)c(O)c(CN(C)C)c12`, the growth inhibition was 0.0747% in the assay with DIPGX29; -1.13% in the assay with DIPGX37; 3.04% in the assay with DIPGX7; 0.402% in the assay with DIPGX9; 0.0757% with HGGX39; -2.62% in the assay on HGGX6. The growth inhibition in the assay with HNSC was 53.4%; with SUDIPGIV it was -4.36%; in the assay on SUDIPGVI, -8.38%; in the assay on SUDIPGXIII, 3.61%.
